TrxR1 substrate = rat thioredoxin reductase 1 substrate activity; purified TrxR1 substrate turnover, NADPH consumption readout; Potency, µM (doses to about 114 µM), inactives show top-dose activity change, negative = substrate turnover; O89049; AID 588456; 390,000 compounds, 0.01% hits; note: potency is the fitted concentration of half-maximal effect; nearly all actives have a fitted effect of over 50% in size
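Rat TrxR1, dispensed at 90 nM, was prereduced with 400 uM NADPH (final) for 5 min at ~22 deg C, then incubated with compound 15 min before 400 uM selenite. A first-read NADPH fluorescence drop versus no-compound background flagged substrates.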
TrxR1 inh = rat TrxR1 inhibition. Potency, µM (highest dose often 114 µM), for inactives: at the top dose activity change, negative = inhibition, usual class: inhibitors. 390,000 compounds, 1% hits. recombinant rTrxR1, NADPH fluorescence consumption, selenite substrate. O89049; note: potency is the fitted concentration of half-maximal effect; nearly all actives have a fitted effect of over 65% in size
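Rat TrxR1 (90 nM in the dispensed reagent) was pre-reduced with 400 uM NADPH for 5 min at room temperature, then incubated with compound for 15 min. After 400 uM selenite was added, NADPH fluorescence (Ex 340/Em 450 nm) was followed for 8 min.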
RORg inh = blocks mouse ROR gamma transcriptional activity | Potency, µM (series often up to 53.6 µM), without a hit: at the highest dose activity change, negative = inhibition, most hits filed as inhibitors | 310,000 compounds, 5.4% hits | P51450 | Drosophila S2 Gal4-RORgamma UAS-luciferase reporter, 20 h; note: potency is the fitted concentration of half-maximal effect; nearly all actives have a fitted effect of over 60% in size
Target sequence (P51450 whole entry, looked up, the tested form may be a part): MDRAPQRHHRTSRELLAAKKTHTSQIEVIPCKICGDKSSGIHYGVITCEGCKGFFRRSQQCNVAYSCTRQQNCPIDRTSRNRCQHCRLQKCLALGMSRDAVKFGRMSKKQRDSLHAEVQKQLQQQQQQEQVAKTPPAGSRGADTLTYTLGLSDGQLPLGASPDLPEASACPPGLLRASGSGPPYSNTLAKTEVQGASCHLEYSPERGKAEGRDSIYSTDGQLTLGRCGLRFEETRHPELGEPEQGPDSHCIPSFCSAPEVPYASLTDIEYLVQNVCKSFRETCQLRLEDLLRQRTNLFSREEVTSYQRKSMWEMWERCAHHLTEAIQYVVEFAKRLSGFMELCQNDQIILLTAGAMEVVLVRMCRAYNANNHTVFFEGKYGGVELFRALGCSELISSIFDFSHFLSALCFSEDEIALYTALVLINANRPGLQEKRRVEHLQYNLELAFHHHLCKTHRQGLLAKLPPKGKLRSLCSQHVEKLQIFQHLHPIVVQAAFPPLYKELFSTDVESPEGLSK
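Luciferase reporter read in Schneider cells carrying Gal4-RORγ (mouse) and UAS-Photinus luciferase; cells given compound 1 h before 700 uM copper sulfate induction, then incubated 20 h at ambient temperature.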
Gal4-VP16 FLuc = inhibits Gal4-VP16 luciferase reporter, ROR gamma counter-screen | Potency, µM (titrated, usually from 53.6 µM), for inactives: top-dose activity, negative = inhibition, usual class: inhibitors | AID 2546 | 310,000 compounds, 3.5% hits | Drosophila S2 Gal4-VP16 UAS-luciferase, luminescence, 20 h;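 note: Gal4-VP16 expression switched on by copper sulfate through the metallothionein promoter; potency is the fitted concentration of half-maximal effect; nearly all actives have a fitted effect of over 50% in size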
GALK inhibitor = blocks human galactokinase activity; AID 1868; P51570; Potency, µM (series often up to 57.5 µM), for the others: top-dose activity change, negative = inhibition, usual class: inhibitors; 270,000 compounds, 0.007% hits; Purified GALK, Kinase-Glo residual ATP luminescence; note: potency is the fitted concentration of half-maximal effect
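5 nM enzyme, 35 uM ATP, 100 uM galactose, 20 mM HEPES pH8.0, 5 mM MgCl2; 1 h RT; residual ATP by Kinase-Glo Plus luminescence, qHTS format.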
Coupling enz = counter-screen for Giardia aldolase inhibitors: coupling enzyme system; 290,000 compounds, 0.67% hits; activity change, negative = inhibition, % at 58.2 µM, hits read low; coupling enzyme system counterscreen, AmpLite Red fluorescence; in the data active = activity change below about -30%
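Coupling enzymes only (glyceraldehyde-3-phosphate) + compound, at 57.5 uM final, 10 min RT; add substrate/coupling/AmpLite Red mix, 20 min RT; fluorescence ex 525/em 598 nm. Actives flag coupling-system interference.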
An asterisk follows results filed as active; ? = inconclusive; . = no result shown; [ ] = dose if it differs, or a comment. Shown are actives, neighbours in structure and some others; about 5.9% of the full set was active somewhere. Unless noted, calls come from the whole dose curve; as a rule, active = well fitted curve in the direction sought with a large enough effect; inconclusive = small, poorly fitted or top-dose-only effect, or another doubt; inactive = no such curve, though single readings can be large; an effect the other way counts as inactive or inconclusive. % is set by controls: 0 for no effect and ±100 for the full control effect.

SMILES	TrxR1 substrate	TrxR1 inh	RORg inh	Gal4-VP16 FLuc	GALK inhibitor	Coupling enz
CCc1ccccc1NC(=O)N1CCC(CN2CCc3ccccc3C2)CC1	5%	2%	.	.	.	.
COc1cc(Cl)c(C)cc1NC(=O)CN1c2ccccc2S(=O)(=O)c2ccccc21	1%[57.1 µM]	28%[57.1 µM]	.	.	.	.
Oc1c(Br)cc(Br)cc1C=Nc1ccc2c(c1)OCCO2	2%[57.1 µM]	17%[57.1 µM]	?	?	2%	-6
Cc1ccc(NC(=S)NCCc2ccc(S(N)(=O)=O)cc2)cc1C	5%	-3%	?	0%	1%	5
CN(Cc1ccccc1)S(=O)(=O)c1nnc(NC(=O)c2ccc(F)cc2)s1	3%	23%	-10%	-20%	-2%	.
COc1ccc(OCc2cc(C(=O)N(C)C3CCOC3)no2)c(Cl)c1 (stereo unspecified)	-5%	5%	?	18%	5%	.
Cc1[nH]n(-c2ccccc2)c(=S)c1C=Nc1cccc([N+](=O)[O-])c1	-6%	?	1.8µM*	7.1µM*	0%	-5
CCN(CC)c1ccc(/C=N\NC(=O)c2cccc3cc[nH]c23)cc1	4%[57.1 µM]	5%[57.1 µM]	7.1µM*	18µM*	6%	0
N#C/C(=C1\C(=O)Nc2c(Cl)cc(Cl)cc21)c1nnc2n1CCCCC2	8%[57.1 µM]	7%[57.1 µM]	16µM*	?	0%	-38*
O=C(COC(=O)COc1ccc(Cl)cc1Br)NCCC1=CCCCC1	-1%	12%	.	.	.	.
Cc1coc2c1C(=O)C(=O)c1c-2ccc2c(C)cccc12	-2%	?	?	-19%	-16%	-55*
CSC(=Nc1ccccc1)C(C#N)c1nc2ccccc2[nH]1 (stereo unspecified)	-21%[57.1 µM]	12%[57.1 µM]	5.6µM*	-14%	0%	-2
Cc1occc1C(=O)N/N=C/c1ccccn1	-10%	-8%	10µM*	-26%	8%	0
CCOc1ccc(N2C(=O)CC(Sc3n[nH]c(-c4ccccc4)n3)C2=O)cc1 (stereo unspecified)	6%	6.3µM*	?	?	3%	0
COc1cccc(/C=N/NC(=O)CCc2c(C)n[nH]c2C)c1O	3%	16%	1.4µM*	3.2µM*	1%	2
CCC(C)[C@H]1CNC(=S)N1CCC12CC3CC(CC(C3)C1)C2 (stereo partly specified)	6%	24%	0.89µM*	2.8µM*	-3%	0
O=C(CN1C(=O)NC2(CCCC2)C1=O)N1CCN(c2ccc(C(F)(F)F)cc2[N+](=O)[O-])CC1	-2%	17%	.	.	.	.
CCOc1ccc(NC(=O)CSc2cc(C)c3ccccc3n2)cc1	3%[57.1 µM]	7%[57.1 µM]	.	.	.	.
COc1ccccc1-c1cc(C(F)(F)F)nc(S(C)(=O)=O)n1	5%	35µM*	4µM*	7.1µM*	4%	3
CC(C)C(=O)Nc1ccc(NC(=O)c2ccccn2)cn1	-2%	-1%	?	?	3%	-1
COc1ccc2c(c1OC)C(=O)N1c3ccccc3C(=O)N(Cc3ccco3)C21 (stereo unspecified)	1%	40µM*	.	.	.	.
COc1ccc(-c2cc(C(=O)Nc3cccc(O)c3)no2)cc1	0%	18%	1.4µM*	3.2µM*	-1%	-1
COc1ccc(NC(=S)Nc2cccc(C)n2)cc1	4%	-6%	?	4.5µM*	-3%	2
Cc1ccccc1OCC(=O)Nc1ccccc1C(=O)OCc1cc(=O)n2nc(C3CC3)sc2n1	1%[57.1 µM]	11%[57.1 µM]	.	.	.	.
CC(/C=N/Nc1nc2ccccc2[nH]1)=C\c1ccccc1	-2%	?	6.3µM*	7.1µM*	0%	0
Cc1ccc(CNC(=O)c2c(-c3ccccc3Cl)noc2C)cc1	-3%	1%	37%	-8%	.	2
CCCNC(=O)Nc1cc(OCC)c(N2CCOCC2)cc1OCC	8%[57.1 µM]	8%[57.1 µM]	?	-5%	2%	-53*

Screening data from PubChem BioAssay.
